# Assay results from PMC7862700, “An all-to-all approach to the identification of sequence-specific readers for epigenetic DNA modifications on cytosine”.
# Legend:
# Assay in all cases: DAPPL (digital affinity profiling via proximity ligation, sequencing); 10 mM Tris-HCl pH 7.5, 50 mM NaCl, 1 mM DTT, 4% glycerol, room temperature, 30 min; GST-TFs on glutathione beads, 16-mer random dsDNA library, 0.1% formaldehyde crosslink after washing; high values mean tight binding
# [1] = biological target: T1, FLI1 (Homo sapiens, UniProt Q01543 1-452); conditions: protein: recombinant; tags: N-terminal GST; dsDNA, one strand shown
# T1 sequence: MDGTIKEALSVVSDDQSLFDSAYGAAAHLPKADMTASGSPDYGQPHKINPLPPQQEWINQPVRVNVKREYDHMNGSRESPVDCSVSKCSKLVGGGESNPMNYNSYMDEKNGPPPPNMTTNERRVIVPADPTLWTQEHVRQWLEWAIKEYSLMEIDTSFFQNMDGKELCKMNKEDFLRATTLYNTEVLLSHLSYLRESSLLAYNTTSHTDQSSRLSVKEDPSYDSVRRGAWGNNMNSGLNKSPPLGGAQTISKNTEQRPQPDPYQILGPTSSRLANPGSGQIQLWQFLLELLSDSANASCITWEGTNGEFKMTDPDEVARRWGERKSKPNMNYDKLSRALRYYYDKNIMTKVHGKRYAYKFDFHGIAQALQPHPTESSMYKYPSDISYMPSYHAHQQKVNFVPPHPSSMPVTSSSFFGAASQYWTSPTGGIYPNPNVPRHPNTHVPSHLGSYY
# Procedure, shortened: (§1)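 After expression in yeast as GST fusions, human transcription factors were bound to glutathione beads, DNA-barcoded and mixed with a tag-only sample. The pools were incubated with 200 nmole of a 16-mer random double-stranded DNA library in Tris/NaCl/DTT/glycerol buffer (30 min, room temperature), washed and crosslinked with 0.1% formaldehyde. Proximity ligation with BsaI/T4 ligase ran for 1 h at 37 °C, before PCR amplification and sequencing on an Illumina NextSeq500. Binding signal is a hexamer's read frequency for a factor divided by its frequency for the tag-only sample.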
# [2] = biological target: T2, ELK1 (Homo sapiens, UniProt P19419 1-428); conditions: protein: recombinant; tags: N-terminal GST; dsDNA, one strand shown
# T2 sequence: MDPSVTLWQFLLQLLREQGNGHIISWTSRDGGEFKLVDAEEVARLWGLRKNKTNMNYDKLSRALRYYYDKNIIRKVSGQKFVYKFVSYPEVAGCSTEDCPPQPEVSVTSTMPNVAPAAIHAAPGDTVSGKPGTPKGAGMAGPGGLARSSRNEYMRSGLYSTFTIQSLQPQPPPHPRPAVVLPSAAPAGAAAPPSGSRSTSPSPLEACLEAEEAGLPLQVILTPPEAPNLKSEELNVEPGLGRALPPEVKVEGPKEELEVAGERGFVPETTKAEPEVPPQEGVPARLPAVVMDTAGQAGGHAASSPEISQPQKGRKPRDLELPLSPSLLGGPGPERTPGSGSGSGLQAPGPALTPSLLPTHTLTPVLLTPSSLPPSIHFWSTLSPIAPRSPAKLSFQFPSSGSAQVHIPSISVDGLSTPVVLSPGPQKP
# Procedure, shortened: as §1
# [3] = biological target: T3, GABPA (Homo sapiens, UniProt Q06546 1-454); conditions: protein: recombinant; tags: N-terminal GST; dsDNA, one strand shown
# T3 sequence: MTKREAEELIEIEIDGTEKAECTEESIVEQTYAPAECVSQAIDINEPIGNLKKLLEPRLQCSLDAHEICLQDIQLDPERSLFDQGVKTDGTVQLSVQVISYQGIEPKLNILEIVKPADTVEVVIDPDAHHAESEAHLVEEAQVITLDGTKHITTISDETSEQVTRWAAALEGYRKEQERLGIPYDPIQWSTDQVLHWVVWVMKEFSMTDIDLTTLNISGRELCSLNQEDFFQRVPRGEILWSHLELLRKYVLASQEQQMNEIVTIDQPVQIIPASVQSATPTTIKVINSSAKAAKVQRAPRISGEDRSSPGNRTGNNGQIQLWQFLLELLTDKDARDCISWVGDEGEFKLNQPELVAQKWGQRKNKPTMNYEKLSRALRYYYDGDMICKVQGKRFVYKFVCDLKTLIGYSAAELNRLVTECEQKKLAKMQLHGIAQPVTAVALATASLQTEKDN
# Procedure, shortened: as §1
# [4] = biological target: T4, ERG (Homo sapiens, UniProt P11308 1-479); conditions: protein: recombinant; tags: N-terminal GST; dsDNA, one strand shown
# T4 sequence: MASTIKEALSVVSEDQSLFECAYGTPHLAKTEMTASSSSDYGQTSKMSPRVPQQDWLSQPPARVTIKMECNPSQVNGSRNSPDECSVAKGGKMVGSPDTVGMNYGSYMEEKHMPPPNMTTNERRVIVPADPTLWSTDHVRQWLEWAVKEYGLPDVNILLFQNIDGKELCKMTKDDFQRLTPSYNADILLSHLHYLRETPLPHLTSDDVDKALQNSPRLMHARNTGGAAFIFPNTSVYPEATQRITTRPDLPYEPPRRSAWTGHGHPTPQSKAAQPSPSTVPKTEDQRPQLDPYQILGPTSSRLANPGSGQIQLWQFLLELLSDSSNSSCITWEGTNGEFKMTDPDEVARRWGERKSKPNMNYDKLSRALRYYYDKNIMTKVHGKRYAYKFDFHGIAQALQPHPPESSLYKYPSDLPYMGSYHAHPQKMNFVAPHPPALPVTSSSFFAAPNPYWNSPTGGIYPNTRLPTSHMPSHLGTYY
# Procedure, shortened: as §1
# [5] = biological target: ELF1 (Homo sapiens, UniProt P32519 1-619); conditions: protein: recombinant; tags: N-terminal GST; dsDNA, one strand shown
# Sequence of ELF1 (P32519 whole entry): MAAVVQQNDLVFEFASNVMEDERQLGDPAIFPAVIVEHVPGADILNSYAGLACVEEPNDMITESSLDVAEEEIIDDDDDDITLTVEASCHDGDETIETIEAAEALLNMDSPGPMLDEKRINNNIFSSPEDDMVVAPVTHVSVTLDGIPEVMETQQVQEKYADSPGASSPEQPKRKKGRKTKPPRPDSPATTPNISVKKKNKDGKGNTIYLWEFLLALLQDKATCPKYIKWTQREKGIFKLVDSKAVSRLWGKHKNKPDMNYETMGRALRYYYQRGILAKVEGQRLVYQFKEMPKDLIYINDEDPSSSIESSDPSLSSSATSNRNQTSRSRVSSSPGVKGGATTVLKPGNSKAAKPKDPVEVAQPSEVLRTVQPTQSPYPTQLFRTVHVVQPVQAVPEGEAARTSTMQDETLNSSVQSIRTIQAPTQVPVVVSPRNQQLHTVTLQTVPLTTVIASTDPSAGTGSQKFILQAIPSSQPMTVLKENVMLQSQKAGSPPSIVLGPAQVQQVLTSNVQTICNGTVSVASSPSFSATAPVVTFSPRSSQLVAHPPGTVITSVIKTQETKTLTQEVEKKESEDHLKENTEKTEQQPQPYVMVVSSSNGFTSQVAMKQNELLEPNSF
# Procedure, shortened: as §1
# [6] = biological target: T5, EHF (Homo sapiens, UniProt Q9NZC4 1-300); conditions: protein: recombinant; tags: N-terminal GST; dsDNA, one strand shown
# T5 sequence: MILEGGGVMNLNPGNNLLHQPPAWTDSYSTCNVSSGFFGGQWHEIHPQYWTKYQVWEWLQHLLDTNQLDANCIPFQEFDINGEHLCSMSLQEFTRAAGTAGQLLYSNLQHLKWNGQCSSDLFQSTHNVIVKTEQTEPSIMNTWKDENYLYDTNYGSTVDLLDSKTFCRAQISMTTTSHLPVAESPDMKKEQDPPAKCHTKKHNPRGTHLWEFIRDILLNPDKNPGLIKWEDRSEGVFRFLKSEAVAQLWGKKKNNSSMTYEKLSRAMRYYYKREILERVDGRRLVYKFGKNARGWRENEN
# Procedure, shortened: as §1
# [7] = biological target: SPI1 (Homo sapiens, UniProt P17947 1-270); conditions: protein: recombinant; tags: N-terminal GST; dsDNA, one strand shown
# Procedure, shortened: as §1
# [8] = biological target: SPIB (Homo sapiens, UniProt Q01892 1-262); conditions: protein: recombinant; tags: N-terminal GST; dsDNA, one strand shown
# Sequence of SPIB (Q01892 whole entry): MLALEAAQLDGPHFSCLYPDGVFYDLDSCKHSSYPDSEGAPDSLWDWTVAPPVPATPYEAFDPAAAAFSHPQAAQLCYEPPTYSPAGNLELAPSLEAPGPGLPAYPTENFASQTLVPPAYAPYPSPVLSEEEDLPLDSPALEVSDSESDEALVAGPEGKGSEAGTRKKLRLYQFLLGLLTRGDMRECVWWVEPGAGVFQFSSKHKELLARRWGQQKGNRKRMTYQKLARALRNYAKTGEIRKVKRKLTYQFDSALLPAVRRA
# Procedure, shortened: as §1
# [9] = biological target: T6, ELK3 (Homo sapiens, UniProt P41970 1-407); conditions: protein: recombinant; tags: N-terminal GST; dsDNA, one strand shown
# T6 sequence: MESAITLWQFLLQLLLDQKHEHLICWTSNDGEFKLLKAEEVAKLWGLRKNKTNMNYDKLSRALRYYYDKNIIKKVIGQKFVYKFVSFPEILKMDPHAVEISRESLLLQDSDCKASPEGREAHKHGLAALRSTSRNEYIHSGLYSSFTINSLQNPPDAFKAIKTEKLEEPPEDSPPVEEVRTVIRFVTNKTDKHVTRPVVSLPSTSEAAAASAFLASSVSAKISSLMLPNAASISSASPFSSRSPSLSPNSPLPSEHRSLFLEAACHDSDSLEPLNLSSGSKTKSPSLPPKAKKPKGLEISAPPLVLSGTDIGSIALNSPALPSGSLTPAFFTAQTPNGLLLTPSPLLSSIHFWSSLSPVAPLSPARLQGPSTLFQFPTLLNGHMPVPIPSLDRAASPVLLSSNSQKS
# Procedure, shortened: as §1
# [10] = biological target: T7, FEV (Homo sapiens, UniProt Q99581 1-238); conditions: protein: recombinant; tags: N-terminal GST; dsDNA, one strand shown
# T7 sequence: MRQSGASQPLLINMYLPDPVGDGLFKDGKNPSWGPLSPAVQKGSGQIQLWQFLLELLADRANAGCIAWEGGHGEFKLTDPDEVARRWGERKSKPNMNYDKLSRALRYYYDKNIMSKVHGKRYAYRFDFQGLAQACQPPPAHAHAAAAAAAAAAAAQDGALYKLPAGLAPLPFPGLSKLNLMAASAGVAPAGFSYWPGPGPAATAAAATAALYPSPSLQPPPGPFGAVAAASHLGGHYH
# Procedure, shortened: as §1
# [11] = biological target: ETV5 (Homo sapiens, UniProt P41161 1-510); conditions: protein: recombinant; tags: N-terminal GST; dsDNA, one strand shown
# Sequence of ETV5 (P41161 whole entry): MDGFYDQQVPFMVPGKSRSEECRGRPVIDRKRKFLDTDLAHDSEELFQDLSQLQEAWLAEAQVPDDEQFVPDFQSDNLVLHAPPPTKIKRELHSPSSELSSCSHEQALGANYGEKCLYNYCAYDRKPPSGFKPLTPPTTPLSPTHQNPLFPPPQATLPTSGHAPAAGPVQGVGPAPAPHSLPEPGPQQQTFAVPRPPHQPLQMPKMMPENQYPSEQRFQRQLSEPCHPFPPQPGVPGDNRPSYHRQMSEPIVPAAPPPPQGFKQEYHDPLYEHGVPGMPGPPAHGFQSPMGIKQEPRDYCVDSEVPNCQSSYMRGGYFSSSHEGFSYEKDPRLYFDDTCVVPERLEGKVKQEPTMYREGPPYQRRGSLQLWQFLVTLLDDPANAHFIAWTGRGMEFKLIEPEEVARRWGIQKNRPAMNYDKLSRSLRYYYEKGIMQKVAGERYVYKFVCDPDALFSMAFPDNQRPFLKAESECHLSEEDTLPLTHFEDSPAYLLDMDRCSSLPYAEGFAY
# Procedure, shortened: as §1
# [12] = biological target: HSF1 (Homo sapiens, UniProt Q00613 1-529); conditions: protein: recombinant; tags: N-terminal GST; chain copies: 3; dsDNA, one strand shown
# Sequence of HSF1 (Q00613 whole entry): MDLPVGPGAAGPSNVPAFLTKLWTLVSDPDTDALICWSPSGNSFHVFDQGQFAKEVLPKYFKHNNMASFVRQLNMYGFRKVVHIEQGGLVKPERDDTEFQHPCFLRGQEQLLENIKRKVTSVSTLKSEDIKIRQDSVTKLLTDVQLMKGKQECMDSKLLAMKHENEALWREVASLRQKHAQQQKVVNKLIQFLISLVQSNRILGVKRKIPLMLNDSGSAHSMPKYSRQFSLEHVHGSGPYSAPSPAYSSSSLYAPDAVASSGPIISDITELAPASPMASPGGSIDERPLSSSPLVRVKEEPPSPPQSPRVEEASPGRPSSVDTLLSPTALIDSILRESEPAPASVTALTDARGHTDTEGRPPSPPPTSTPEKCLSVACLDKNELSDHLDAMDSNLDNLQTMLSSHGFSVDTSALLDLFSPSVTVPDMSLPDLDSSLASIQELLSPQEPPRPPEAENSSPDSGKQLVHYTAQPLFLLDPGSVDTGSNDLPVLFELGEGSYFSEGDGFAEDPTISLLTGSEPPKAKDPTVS
# Procedure, shortened: as §1
# [13] = biological target: T8, SPIC (Homo sapiens, UniProt Q8N5J4 1-248); conditions: protein: recombinant; tags: N-terminal GST; dsDNA, one strand shown
# T8 sequence: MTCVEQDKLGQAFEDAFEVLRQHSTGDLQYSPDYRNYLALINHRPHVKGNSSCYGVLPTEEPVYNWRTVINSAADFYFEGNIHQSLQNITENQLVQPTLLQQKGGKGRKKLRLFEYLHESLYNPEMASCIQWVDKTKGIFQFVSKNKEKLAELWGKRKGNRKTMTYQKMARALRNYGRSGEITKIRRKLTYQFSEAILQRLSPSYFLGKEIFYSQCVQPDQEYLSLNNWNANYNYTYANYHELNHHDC
# Procedure, shortened: as §1
# [14] = biological target: ELF4 (Homo sapiens, UniProt Q99607 1-663); conditions: protein: recombinant; tags: N-terminal GST; dsDNA, one strand shown
# Sequence of ELF4 (Q99607 whole entry): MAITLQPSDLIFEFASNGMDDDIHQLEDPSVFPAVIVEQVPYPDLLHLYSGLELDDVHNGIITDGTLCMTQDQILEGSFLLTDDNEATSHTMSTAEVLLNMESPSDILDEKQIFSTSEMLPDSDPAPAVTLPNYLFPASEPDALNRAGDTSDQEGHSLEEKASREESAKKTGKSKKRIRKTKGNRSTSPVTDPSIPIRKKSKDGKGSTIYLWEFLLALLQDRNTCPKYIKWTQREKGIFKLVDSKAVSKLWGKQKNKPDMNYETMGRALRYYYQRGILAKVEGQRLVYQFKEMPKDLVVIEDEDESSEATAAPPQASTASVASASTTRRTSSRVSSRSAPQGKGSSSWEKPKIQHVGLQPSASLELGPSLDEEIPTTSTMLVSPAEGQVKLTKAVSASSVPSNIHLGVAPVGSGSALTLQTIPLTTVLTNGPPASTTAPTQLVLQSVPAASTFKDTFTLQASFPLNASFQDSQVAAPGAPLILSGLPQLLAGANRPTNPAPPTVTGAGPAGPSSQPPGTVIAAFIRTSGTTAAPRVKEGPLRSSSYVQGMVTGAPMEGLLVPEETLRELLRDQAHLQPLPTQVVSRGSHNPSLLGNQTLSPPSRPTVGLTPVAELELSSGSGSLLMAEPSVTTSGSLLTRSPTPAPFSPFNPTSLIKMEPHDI
# Procedure, shortened: as §1
# [15] = biological target: T9, ELK4 (Homo sapiens, UniProt P28324-2 1-405); conditions: protein: recombinant; tags: N-terminal GST; dsDNA, one strand shown
# T9 sequence: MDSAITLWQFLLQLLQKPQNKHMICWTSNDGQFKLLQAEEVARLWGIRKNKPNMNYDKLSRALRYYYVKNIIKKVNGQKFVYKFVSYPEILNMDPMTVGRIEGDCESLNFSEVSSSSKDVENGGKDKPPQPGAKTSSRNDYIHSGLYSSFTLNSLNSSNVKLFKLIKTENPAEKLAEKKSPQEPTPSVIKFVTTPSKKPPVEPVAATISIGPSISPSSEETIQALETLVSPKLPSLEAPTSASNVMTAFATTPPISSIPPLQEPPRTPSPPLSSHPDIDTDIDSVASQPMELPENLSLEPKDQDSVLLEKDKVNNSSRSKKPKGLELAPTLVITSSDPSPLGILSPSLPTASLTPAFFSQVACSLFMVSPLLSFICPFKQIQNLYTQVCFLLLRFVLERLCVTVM
# Procedure, shortened: as §1
# [16] = biological target: T10, ETV2 (Homo sapiens, UniProt O00321 1-342); conditions: protein: recombinant; tags: N-terminal GST; dsDNA, one strand shown
# T10 sequence: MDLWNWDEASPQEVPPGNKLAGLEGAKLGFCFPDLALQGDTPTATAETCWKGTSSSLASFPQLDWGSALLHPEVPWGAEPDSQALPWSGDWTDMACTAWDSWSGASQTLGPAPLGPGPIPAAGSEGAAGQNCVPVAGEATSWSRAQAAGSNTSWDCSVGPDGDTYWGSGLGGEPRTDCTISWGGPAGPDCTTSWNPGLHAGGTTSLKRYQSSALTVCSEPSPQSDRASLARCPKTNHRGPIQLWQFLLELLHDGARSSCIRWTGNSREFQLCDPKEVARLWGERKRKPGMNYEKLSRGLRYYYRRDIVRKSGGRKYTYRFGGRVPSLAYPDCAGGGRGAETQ
# Procedure, shortened: as §1
# [17] = biological target: T11, ELF3 (Homo sapiens, UniProt P78545 1-371); conditions: protein: recombinant; tags: N-terminal GST; dsDNA, one strand shown
# T11 sequence: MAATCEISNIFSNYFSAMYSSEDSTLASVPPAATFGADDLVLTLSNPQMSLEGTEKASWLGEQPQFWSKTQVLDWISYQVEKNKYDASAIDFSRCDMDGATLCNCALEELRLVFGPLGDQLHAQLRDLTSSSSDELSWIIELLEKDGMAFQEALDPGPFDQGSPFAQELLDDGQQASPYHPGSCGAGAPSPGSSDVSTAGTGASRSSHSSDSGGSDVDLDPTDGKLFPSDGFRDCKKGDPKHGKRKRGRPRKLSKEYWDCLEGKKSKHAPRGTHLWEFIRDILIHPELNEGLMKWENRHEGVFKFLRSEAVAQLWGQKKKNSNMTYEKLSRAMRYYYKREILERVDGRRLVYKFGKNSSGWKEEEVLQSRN
# Procedure, shortened: as §1
# [18] = biological target: CRX (Homo sapiens, UniProt O43186 1-299); conditions: protein: recombinant; tags: N-terminal GST; dsDNA, one strand shown
# Sequence of CRX (O43186 whole entry): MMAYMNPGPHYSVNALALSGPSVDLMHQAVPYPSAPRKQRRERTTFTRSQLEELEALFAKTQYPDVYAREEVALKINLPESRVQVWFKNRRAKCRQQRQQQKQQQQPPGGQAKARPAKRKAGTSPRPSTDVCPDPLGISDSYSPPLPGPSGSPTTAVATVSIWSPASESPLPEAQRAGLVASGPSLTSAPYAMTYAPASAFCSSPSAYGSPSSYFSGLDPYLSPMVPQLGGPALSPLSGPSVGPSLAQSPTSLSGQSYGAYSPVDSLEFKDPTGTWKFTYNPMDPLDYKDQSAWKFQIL
# Procedure, shortened: as §1
# [19] = biological target: ETV1 (Homo sapiens, UniProt P50549 1-477); conditions: protein: recombinant; tags: N-terminal GST; dsDNA, one strand shown
# Sequence of ETV1 (P50549 whole entry): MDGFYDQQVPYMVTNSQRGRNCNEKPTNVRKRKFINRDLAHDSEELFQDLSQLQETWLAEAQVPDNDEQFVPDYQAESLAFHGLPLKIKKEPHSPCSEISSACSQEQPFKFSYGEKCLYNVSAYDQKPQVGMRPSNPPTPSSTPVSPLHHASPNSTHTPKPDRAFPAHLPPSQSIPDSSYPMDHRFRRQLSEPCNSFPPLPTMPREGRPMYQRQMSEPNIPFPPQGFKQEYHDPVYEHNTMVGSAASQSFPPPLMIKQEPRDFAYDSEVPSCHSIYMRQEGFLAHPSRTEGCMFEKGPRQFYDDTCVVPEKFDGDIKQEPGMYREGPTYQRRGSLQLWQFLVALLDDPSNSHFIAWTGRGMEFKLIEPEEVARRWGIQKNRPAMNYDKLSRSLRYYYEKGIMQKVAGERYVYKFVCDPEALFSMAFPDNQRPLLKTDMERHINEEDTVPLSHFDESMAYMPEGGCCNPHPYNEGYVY
# Procedure, shortened: as §1
sequence,measurement,setting,value
GAAGCT,binding signal,[1],"1.62 fold enrichment (6-mer frequency, TF over GST control)"
same,binding signal,[2],"1.7 fold enrichment (6-mer frequency, TF over GST control)"
same,binding signal,[3],"1.52 fold enrichment (6-mer frequency, TF over GST control)"
same,binding signal,[4],"1.64 fold enrichment (6-mer frequency, TF over GST control)"
same,binding signal,[5],"1.44 fold enrichment (6-mer frequency, TF over GST control)"
same,binding signal,[6],"1.69 fold enrichment (6-mer frequency, TF over GST control)"
same,binding signal,[7],"1.63 fold enrichment (6-mer frequency, TF over GST control)"
same,binding signal,[8],"1.64 fold enrichment (6-mer frequency, TF over GST control)"
same,binding signal,[9],"1.66 fold enrichment (6-mer frequency, TF over GST control)"
same,binding signal,[10],"1.48 fold enrichment (6-mer frequency, TF over GST control)"
same,binding signal,[11],"1.62 fold enrichment (6-mer frequency, TF over GST control)"
same,binding signal,[12],"1.74 fold enrichment (6-mer frequency, TF over GST control)"
same,binding signal,[13],"1.44 fold enrichment (6-mer frequency, TF over GST control)"
same,binding signal,[14],"1.49 fold enrichment (6-mer frequency, TF over GST control)"
same,binding signal,[15],"1.69 fold enrichment (6-mer frequency, TF over GST control)"
same,binding signal,[16],"1.56 fold enrichment (6-mer frequency, TF over GST control)"
same,binding signal,[17],"1.47 fold enrichment (6-mer frequency, TF over GST control)"
same,binding signal,[18],"1.47 fold enrichment (6-mer frequency, TF over GST control)"
same,binding signal,[19],"1.57 fold enrichment (6-mer frequency, TF over GST control)"
